The list is not random: actives were taken first. Their share in the collection is about 1.1%.
MOR-DOR inv ag-1 = inverse agonist of human OPRM1-OPRD1 heterodimerization. cell-based MOR-DOR heterodimer luminescence, inverse agonism. AID 504357. P35372+P41143. 0.21% of 340,000 active. inhibition, % at 9.3 µM; in the data active = inhibition above about 22%, passing the limit was not always enough;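 note: 0% = cells with DMSO and 100% = wells without cells with DMSO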
MOR-DOR ag = agonists of human mu-delta opioid receptor heterodimerization; 0.3% of 340,000 active; activation, % at 9.3 µM; AID 504326; cells, OPRM1-OPRD1 heterodimerization, luminescence; P35372+P41143; in the data active = activation above about 18%;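 note: 0% = vehicle-treated cells and 100% = reference agonist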
HTR5A inv ag = counter-screen for OPRM1-OPRD1 inverse agonists: human HTR5A inverse agonism; HTR5A cell line, luminescence; inhibition, % at 9.3 µM; 0.083% of 340,000 active; AID 504634; in the data active = inhibition mostly above about 23%, no sharp cut-off; inactive = mostly below about 18%;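 note: 0% = cells with DMSO and 100% = no-cell wells with DMSO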
HTR5A ag = HTR5A agonism, opioid heterodimer counter-screen; activation, % at 9.3 µM; HTR5A agonist assay, luminescence, cell-based; AID 504692; 0.61% of 340,000 active; in the data active = activation mostly above about 9.5%, no sharp cut-off; inactive = mostly below about 7.6%;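 note: 0% = cells with vehicle only and 100% = reference agonist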
OPRM1-D1 inv cf = OPRM1-OPRD1 heterodimer inverse agonism, confirmation. cells expressing OPRM1/OPRD1 heterodimer, luminescence. AID 504900. shares compounds with MOR-DOR inv ag-1. inhibition, % at 9.3 µM. 20% of 580 active; in the data active = inhibition above about 32%;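 note: 0% = cells with DMSO and 100% = wells lacking cells with DMSO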
HTR5A inv count = HTR5A inverse agonism, opioid heterodimer counter-screen | shares compounds with MOR-DOR inv ag-1 | HTR5A-expressing cells, luminescence | inhibition, % at 9.3 µM | 580 tested, under 10 active;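 note: 0% = cells with DMSO and 100% = no-cell wells with DMSO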
MOR-DOR inv ag-2 = opioid heterodimer inverse agonism, HTR5A counter-screen. shares compounds with HTR5A inv ag. inhibition, % at 9.3 µM. U2OS counter-screen cells, complementation luminescence. 190 tested, under 10 active. AID 504912;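 note: 0% = cells with DMSO and 100% = wells without cells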
HTR5A inv confrm = HTR5A (human) inverse agonism, confirmation; inhibition, % at 9.3 µM; HTR5A-expressing cells, luminescence; 190 tested, under 10 active; shares compounds with HTR5A inv ag;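 note: 0% = cells with DMSO and 100% = no cells with DMSO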
* hit, by the source's call; i = inactive; . = no result given. Unless noted, the rule behind the calls is not given here.

SMILES | MOR-DOR inv ag-1 | MOR-DOR ag | HTR5A inv ag | HTR5A ag | MOR-DOR inv ag-2 | HTR5A inv confrm | others
Cc1ccc(S(=O)(=O)N2[C@@H](c3cccc(C)c3)C(C(=O)O)=C[C@H]2C(C)(C)C)cc1 | -10 | 2 | 2 | -1 | . | .
Cc1noc(C)c1NC(=O)N(C)C[C@H]1Oc2ccc(NS(=O)(=O)c3cccs3)cc2C(=O)N([C@H](C)CO)C[C@@H]1C | 6 | -1 | 15 | -2 | . | .
CCCN(CC(=O)Nc1ccccc1C)C(=O)c1ccc(-c2ccc(C(C)=O)cc2)o1 | 14 | -3 | 43* | -5 | -60 | -8
COc1ccc(CC(=O)N(C)CC(=O)Nc2c(C)cccc2C)cc1S(=O)(=O)N1CCOCC1 | -2 | 0 | 28* | -10 | 81* | -3
Cc1ccc(/C=C/c2nnc(-c3ccc(C)cc3)o2)cc1 | -13 | 2 | 42* | -18 | -42 | -199
O=C(Nc1ccccc1C(F)(F)F)C1CCCC1 | -3 | 1 | -7 | 2 | . | .
CCOc1cc(/C=C2\CCC/C(=C\c3cc(Cl)c(O)c(OCC)c3)C2=O)cc(Cl)c1O | 13 | -3 | 46* | -21 | i | -20
CC(=O)Oc1ccc2nc(/C=C/c3ccccc3)oc(=O)c2c1 | 17 | -3 | -11 | 3 | . | .
COc1ccc(/C=C/C(=O)NC(=S)NNC(=O)c2cccs2)cc1 | 23 | -4 | 42* | -7 | 4 | -18
COc1ccc(S[C@@H](CCN2CC[C@H](O)CCC2=O)c2ccccc2)cc1 | 13 | -2 | -7 | 3 | . | .
CC(=O)Nc1ccc2c(c1)nc(CCN1CCN(c3ccccn3)CC1)n2C | 10 | -2 | -21 | 5 | . | .
O=C(CN1C(=O)C2CC=CCC2C1=O)Nc1ccc(F)cc1F (stereo not drawn) | 8 | -2 | -8 | 3 | . | .
Nc1nc(Br)c2ccccc2c1-c1ccccc1 | -27 | 5 | -12 | 4 | . | .
COc1cccc(/C=N/Nc2nc(Nc3ccccc3)nc(-n3nc(C)cc3C)n2)c1O | -4 | 1 | 40* | -18 | i | -4
O=[N+]([O-])c1ccc(N/N=C/c2ccc(O)c(O)c2O)c(S(=O)(=O)N2CCOCC2)c1 | 4 | -1 | 27* | -10 | 8 | 5
Cc1ccc(S(=O)(=O)Cn2nnnc2C(C(C)C)N2CCC(C(N)=O)CC2)cc1 (stereo not drawn) | 18 | -3 | -5 | -3 | . | .
C/C(=N\NC(=S)NCc1ccccc1)c1ccc2ccccc2c1OC(F)F | -11 | 2 | 54* | -22 | -24 | 4
O=[N+]([O-])c1cccc(/C=N/NS(=O)(=O)c2ccccc2)c1 | 38* | -7 | -11 | 0 | . | . | OPRM1-D1 inv cf=21;HTR5A inv count=0
CC1CCN(C(=O)CN2C(=O)c3cccc4cccc(c34)C2=O)CC1 | 8 | -2 | 24 | -2 | . | .
CCN1C(=O)[C@@H]2Cc3c([nH]c4ccccc34)C(c3cc(OC)c(OC)c(OC)c3)N2C1=S (stereo partly drawn) | 2 | 0 | -1 | 0 | . | .
Cc1ccc(OCCCC(=O)NNC(=O)c2ccccn2)cc1 | 5 | -1 | 5 | -1 | . | .
Cc1cc(C)cc(C(=O)OCC(=O)NCc2ccco2)c1 | 14 | -3 | -5 | 1 | . | .
CN(C)c1ccc(/C=C/c2ccc3ccccc3[n+]2C)cc1 | 23 | -4 | 29* | -11 | -2 | 28
O=C(NC(c1ccc(Cl)cc1)c1cc(Cl)c2cccnc2c1O)c1cccnc1 (stereo not drawn) | 5 | -1 | 30* | -11 | 0 | -9
COc1ccccc1NS(=O)(=O)c1ccc2c(c1)CCN2C(=O)CCC(=O)O | 0 | 0 | 6 | -2 | . | .
SMILES | MOR-DOR inv ag-1 | MOR-DOR ag | HTR5A inv ag | HTR5A ag | MOR-DOR inv ag-2 | HTR5A inv confrm | others
COc1ccc(-n2nc(C(=O)NCC(=O)NC3CCCCC3)c3ccccc3c2=O)cc1 | -5 | 1 | -18 | 6 | . | .
COc1ccc(/C=C2\C(=O)NC(=O)c3ccccc32)cc1OC | 1 | 0 | -15 | 4 | . | .
COC(=O)c1cc(S(=O)(=O)NCC2CCN(CCc3cccs3)CC2)cn1C | 6 | -1 | 41* | 0 | -21 | -2
COC(=O)c1cn(NC(=O)c2cccc(F)c2)c(=O)c2ccccc12 | 5 | -1 | -13 | -1 | . | .
C=CCSc1nnc(CC(OC)OC)n1-c1ccccc1 | -9 | 1 | 39* | 3 | -11 | -8
Cc1nonc1CN(C)C(=O)c1cc(COc2ccc(F)cc2Cl)on1 | 1 | 0 | 41* | 2 | -84 | 18
CCc1nnc(NS(=O)(=O)c2ccc(N3C(=O)c4ccc(C(=O)O)cc4C3=O)cc2)s1 | 15 | -2 | 5 | -1 | . | .
O=C(CC12CCC(CC1)C2)NCc1ccc2c(c1)OCO2 | -8 | 2 | 27* | 2 | i | 6
Cc1ccc(S(=O)(=O)N(C)C[C@@H]2Oc3ccc(NS(C)(=O)=O)cc3CC(=O)N([C@H](C)CO)C[C@@H]2C)cc1 | 10 | -2 | -14 | 2 | . | .
Cc1ccc2ccc(C(Nc3cccc(C(F)(F)F)c3)c3cccnc3)c(O)c2n1 (stereo not drawn) | -24 | 4 | 89* | -32 | -11 | -13
O=C(c1ccc(-c2cccc(C(F)(F)F)c2)o1)N1CCCCCCC1 | -14 | 3 | -10 | 4 | . | .
CC(C)NC(=O)Nc1ccc2c(c1)C(=O)N([C@H](C)CO)C[C@H](C)[C@@H](CN(C)S(=O)(=O)c1cn(C)cn1)O2 | 10 | -2 | -16 | 4 | . | .
COc1ccccc1NC(=O)CSc1n[nH]c(-c2ccccn2)n1 | 4 | -1 | 39* | -15 | -63 | -2
CN(Cc1ccccc1)C(=O)c1cccc(NC(=O)Cc2ccc(NC(=O)C3CCN(C(=O)C4CCCCC4)CC3)cc2)c1 | 12 | -3 | 9 | -2 | . | .
O=C(O)c1ccccc1C(=O)Nc1ccc(Br)c(C(F)(F)F)c1 | 6 | -1 | -5 | -4 | . | .
CNC(=O)c1cc(C(=O)c2ccccc2Br)c[nH]1 | 16 | -3 | 10 | -3 | . | .
Cc1cc(C)cc(OCC(=O)NNC(=S)NC(=O)C2CC2)c1 | 39* | -7 | 9 | -4 | . | . | OPRM1-D1 inv cf=-237;HTR5A inv count=-14
Oc1c(C(Nc2ccccn2)c2cccnc2)cc(Cl)c2cccnc12 (stereo not drawn) | -11 | 2 | 54* | -26 | 56* | 77*
CCOc1cc(C(c2c(C)[nH][nH]c2=O)c2c(C)[nH][nH]c2=O)cc([N+](=O)[O-])c1O | 34 | -8 | 29* | -8 | 42* | 15
COC(=O)c1ccc2c(c1)N(Cc1ccccc1F)C(=O)c1ccccc1S2=O (stereo not drawn) | 3 | -1 | -4 | 2 | . | .
COc1ccc(/C=C(/NC(=O)c2cccs2)C(=O)NCc2ccco2)cc1OC | 8 | -1 | 44* | 14 | -37 | -8
CC(=O)Nc1ccc(/C=N/NS(=O)(=O)c2cc(C)ccc2C)cc1 | 16 | -3 | -7 | 6 | . | .
Cc1ccsc1/C=C/c1ccc2cccc(O)c2n1 | -12 | 3 | 32* | -12 | -84 | 21
